Data: PubChem BioAssay (Tox21)
Inconclusive results are not listed. Calls of active or inactive are those of the source. Calls come from the whole dose curve; as a rule, active = well fitted curve in the direction sought with a large enough effect in the repeat runs; inconclusive = weak or mixed curves; inactive = no such curve, though single readings can be large; an effect the other way counts as inactive or inconclusive.

Key:
[1] = Caspase-3/7 induction in CHO-K1 cells by small molecules, qHTS assay (AID 1346980); note: nearly all actives have a fitted effect of over 15% in size; note: potency is the fitted concentration of half-maximal effect
Summary of the method: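 Wild-type cells were seeded at 1,500 per well and settled 5 hr at 37 C, 5% CO2, then exposed to DMSO-dissolved compounds for 17 hr. Caspase-Glo 3/7 reagent was added, and luminescence was read after 30min at room temperature.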

[2] = Caspase-3/7 induction in HepG2 cells by small molecules, qHTS cell viability counter screen (AID 1346981); note: nearly all actives have a fitted effect of over 30% in size; note: potency is the fitted concentration of half-maximal effect; for activity change, negative = cytotoxicity: series mostly up to about 92 µM
Summary of the method: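 In this quantitative HTS counter screen, compounds delivered in DMSO were left on unmodified HepG2 cells for 16 hr at 37 C. Viability was then determined fluorometrically with CellTiter-Fluor, in parallel with caspase-3/7 induction in the same wells.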

[3] = target: Nuclear receptor subfamily 1 group I member 2 (Homo sapiens) (UniProt O75469); assay: Human pregnane X receptor (PXR) small molecule agonists, qHTS assay (AID 1346982); note: nearly all actives have a fitted effect of over 35% in size; note: potency is the fitted concentration of half-maximal effect
Summary of the method: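 Reporter HepG2 cells expressing PXR-Luc are cultured in charcoal-stripped FBS (5%), treated with compounds for 24 hr at 37 C, and assayed by ONE-Glo luminescence after 30 min at room temperature.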

[4] = target: Nuclear receptor subfamily 1 group I member 2 (Rattus norvegicus) (UniProt Q9R1A7); assay: Rat pregnane X receptor (rPXR) activation by small molecules, qHTS assay (AID 1346983); details: rPXR luciferase reporter cells, One-Glo luminescence, 24 h; max activation: hits give high values; note: nearly all actives have a fitted effect of over 20% in size
Summary of the method: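 Cell-based rPXR luciferase reporter assay, 2,000 cells per well, rested 5hr at 37 C before compound addition in DMSO, then 24 hr at 37 C. One-Glo reagent was added and luminescence read after 30 min at room temperature.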

[5] = target: Nuclear receptor subfamily 1 group I member 2 (Homo sapiens) (UniProt O75469); assay: CYP3A4 induction through human pregnane X receptor (PXR) by small molecules, qHTS assay (AID 1346984); note: nearly all actives have a fitted effect of over 40% in size; note: potency is the fitted concentration of half-maximal effect
Summary of the method: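 Induction measured in HepG2-based DPX-2 cells co-expressing human PXR and a CYP3A4 promoter-driven luciferase. After a 24-hour compound exposure, cells received CYP3A4 luciferin substrate at 3uM final for 3 hours, and light output was then recorded.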

[6] = target: Nuclear receptor subfamily 1 group I member 2 (Homo sapiens) (UniProt O75469); assay: Human pregnane X receptor (PXR) activation by small molecules, qHTS assay (AID 1346985); note: nearly all actives have a fitted effect of over 40% in size
Summary of the method: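 DPX-2 cells (HepG2 co-transfected with a PXR response element and a CYP3A4-promoter luciferase construct) were seeded at 2,000 per well, rested 5 hr at 37C, then exposed to DMSO-dissolved compounds for 24 hr. Activation was read as luciferase luminescence.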

[7] = target: Cytochrome P450 3A4 (Homo sapiens) (UniProt P08684); assay: Cytochrome P450 Family 3 Subfamily A Member 4 (CYP3A4) small molecule antagonists: luciferase reporter qHTS assay (AID 1671201); note: nearly all actives have a fitted effect of over 50% in size; note: potency is the fitted concentration of half-maximal effect; for activity change, negative = inhibition: series mostly up to about 120 µM
Summary of the method: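 qHTS, 1536-well. CYP3A4 + proluciferin substrate, cpd 10 min RT → NADPH regen 1 h RT → detection reagent 20 min → luminescence (RLU). Ketoconazole positive control.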

[8] = target: Cytochrome P450 2D6 (Homo sapiens) (UniProt P10635); assay: Cytochrome P450 Family 2 Subfamily D Member 6 (CYP2D6) small molecule antagonists: luciferase reporter qHTS assay (AID 1671196); note: nearly all actives have a fitted effect of over 50% in size; note: potency is the fitted concentration of half-maximal effect; for activity change, negative = inhibition: series mostly up to about 120 µM
Summary of the method: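 Test chemicals meet CYP2D6 plus proluciferin substrate (10 min, RT); NADPH regenerating solution then drives turnover for 1 h. Detection reagent halts the reaction; luminescence measured after 20 min.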

[9] = target: Cytochrome P450 2C19 (Homo sapiens) (UniProt P33261); assay: Cytochrome P450 Family 2 Subfamily C Member 19 (CYP2C19) small molecule antagonists: luciferase reporter qHTS assay (AID 1671197); note: nearly all actives have a fitted effect of over 65% in size; note: potency is the fitted concentration of half-maximal effect; for activity change, negative = inhibition: series mostly up to about 120 µM
Summary of the method: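 Compounds were tested on CYP2C19 activity via proluciferin conversion to luciferin. The 37C, 1 h reaction followed NADPH addition; detection reagent stopped it.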

[10] = target: Cytochrome P450 2C9 (Homo sapiens) (UniProt P11712); assay: Cytochrome P450 Family 2 Subfamily C Member 9 (CYP2C9) small molecule antagonists: luciferase reporter qHTS assay (AID 1671198); note: nearly all actives have a fitted effect of over 50% in size; note: potency is the fitted concentration of half-maximal effect; for activity change, negative = inhibition: series mostly up to about 120 µM
Summary of the method: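 CYP2C9 activity was measured with a P450-Glo proluciferin substrate. Enzyme–substrate mix was held with compound for 10 min at room temperature, then NADPH regeneration solution was added for 1 h at 37C. Luciferin product was read as luminescence.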

[11] = target: Cytochrome P450 1A2 (Homo sapiens) (UniProt P05177); assay: Cytochrome P450 Family 1 Subfamily A Member 2 (CYP1A2) small molecule antagonists: luciferase reporter qHTS assay (AID 1671199); note: nearly all actives have a fitted effect of over 50% in size; note: potency is the fitted concentration of half-maximal effect; for activity change, negative = inhibition: series mostly up to about 120 µM
Summary of the method: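 Steps: enzyme-substrate mix dispensed; test compounds and furafylline control pinned in; 10 min room temperature; NADPH regeneration solution added, 1 h; reaction stopped with luciferin detection reagent; luminescence read after 20 min.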

[12] = target: Voltage-gated inwardly rectifying potassium channel KCNH2 (Homo sapiens) (UniProt Q12809); assay: Human Ether-a-go-go-Related Gene (hERG) channel small molecule antagonists: fluorescence cell-based qHTS assay (AID 1671200); note: nearly all actives have a fitted effect of over 50% in size; note: potency is the fitted concentration of half-maximal effect;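 for activity change, negative = inhibition: hERG-expressing U2OS cells given a thallium stimulus after FluxOR II dye loading; series mostly up to about 77 µM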
Summary of the method: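 Fluorescence at 540 nm emission (480 nm excitation) was recorded kinetically for 2 min at 1-second intervals once the thallium-containing stimulus reached cells previously loaded with FluxOR II dye.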
% is set by controls: 0 for no effect and ±100 for the full control effect.

Sequence of Nuclear receptor subfamily 1 group I member 2 (Homo sapiens) (O75469 whole entry, looked up): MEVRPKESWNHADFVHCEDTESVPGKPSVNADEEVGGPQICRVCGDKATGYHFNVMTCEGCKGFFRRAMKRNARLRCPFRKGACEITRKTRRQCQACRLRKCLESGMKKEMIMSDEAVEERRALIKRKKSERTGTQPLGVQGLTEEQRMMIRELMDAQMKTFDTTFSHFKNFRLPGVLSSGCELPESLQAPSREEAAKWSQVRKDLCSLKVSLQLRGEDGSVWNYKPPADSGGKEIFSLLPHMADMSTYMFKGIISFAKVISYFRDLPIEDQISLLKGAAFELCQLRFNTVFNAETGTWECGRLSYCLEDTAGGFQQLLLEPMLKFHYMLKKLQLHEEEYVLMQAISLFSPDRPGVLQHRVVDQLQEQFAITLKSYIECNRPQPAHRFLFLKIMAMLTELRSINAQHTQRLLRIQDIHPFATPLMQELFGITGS
Sequence of Cytochrome P450 2C9 (Homo sapiens) (P11712 whole entry, looked up): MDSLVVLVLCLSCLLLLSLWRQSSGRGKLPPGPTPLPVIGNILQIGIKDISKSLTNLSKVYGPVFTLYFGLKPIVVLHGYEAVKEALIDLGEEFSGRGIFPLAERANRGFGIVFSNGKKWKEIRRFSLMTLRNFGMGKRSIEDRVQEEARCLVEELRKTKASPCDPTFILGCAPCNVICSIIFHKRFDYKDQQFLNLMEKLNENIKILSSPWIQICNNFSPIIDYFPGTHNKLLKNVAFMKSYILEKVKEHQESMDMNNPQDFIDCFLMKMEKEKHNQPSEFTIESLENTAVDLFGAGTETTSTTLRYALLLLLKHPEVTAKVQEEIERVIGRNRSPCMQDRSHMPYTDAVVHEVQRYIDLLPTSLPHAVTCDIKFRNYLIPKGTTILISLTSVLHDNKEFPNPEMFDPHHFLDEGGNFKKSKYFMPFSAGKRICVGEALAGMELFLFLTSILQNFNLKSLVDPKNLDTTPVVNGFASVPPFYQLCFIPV
Sequence of Voltage-gated inwardly rectifying potassium channel KCNH2 (Homo sapiens) (Q12809 whole entry, looked up): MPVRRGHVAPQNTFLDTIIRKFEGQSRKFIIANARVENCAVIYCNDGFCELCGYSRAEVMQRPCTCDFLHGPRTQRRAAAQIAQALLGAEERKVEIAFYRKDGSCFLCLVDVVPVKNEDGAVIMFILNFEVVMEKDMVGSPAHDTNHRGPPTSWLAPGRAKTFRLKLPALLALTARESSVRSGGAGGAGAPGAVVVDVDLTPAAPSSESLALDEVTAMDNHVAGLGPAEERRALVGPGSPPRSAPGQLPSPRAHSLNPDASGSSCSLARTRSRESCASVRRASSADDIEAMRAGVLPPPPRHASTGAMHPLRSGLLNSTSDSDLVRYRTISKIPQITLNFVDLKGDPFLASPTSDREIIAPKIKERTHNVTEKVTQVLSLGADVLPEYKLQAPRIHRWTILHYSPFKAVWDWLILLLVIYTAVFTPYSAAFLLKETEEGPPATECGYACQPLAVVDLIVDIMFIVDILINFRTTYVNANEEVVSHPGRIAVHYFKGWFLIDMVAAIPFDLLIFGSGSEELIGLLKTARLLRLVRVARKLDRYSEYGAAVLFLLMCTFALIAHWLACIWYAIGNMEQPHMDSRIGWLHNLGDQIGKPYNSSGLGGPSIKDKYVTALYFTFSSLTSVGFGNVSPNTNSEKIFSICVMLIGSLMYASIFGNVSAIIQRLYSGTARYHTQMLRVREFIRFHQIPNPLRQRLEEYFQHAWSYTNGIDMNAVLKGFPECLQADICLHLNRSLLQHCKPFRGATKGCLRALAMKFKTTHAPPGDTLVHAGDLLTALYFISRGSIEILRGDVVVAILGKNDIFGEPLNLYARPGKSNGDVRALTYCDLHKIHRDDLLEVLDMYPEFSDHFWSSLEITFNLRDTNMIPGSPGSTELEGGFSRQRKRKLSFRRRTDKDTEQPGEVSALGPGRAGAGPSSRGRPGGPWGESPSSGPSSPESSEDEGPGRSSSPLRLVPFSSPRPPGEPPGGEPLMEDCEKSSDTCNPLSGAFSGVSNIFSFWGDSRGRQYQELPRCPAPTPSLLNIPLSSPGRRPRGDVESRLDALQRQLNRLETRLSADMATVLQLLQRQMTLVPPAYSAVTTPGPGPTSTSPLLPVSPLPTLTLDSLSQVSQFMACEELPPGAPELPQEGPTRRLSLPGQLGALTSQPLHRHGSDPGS
Sequence of Cytochrome P450 3A4 (Homo sapiens) (P08684 whole entry, looked up): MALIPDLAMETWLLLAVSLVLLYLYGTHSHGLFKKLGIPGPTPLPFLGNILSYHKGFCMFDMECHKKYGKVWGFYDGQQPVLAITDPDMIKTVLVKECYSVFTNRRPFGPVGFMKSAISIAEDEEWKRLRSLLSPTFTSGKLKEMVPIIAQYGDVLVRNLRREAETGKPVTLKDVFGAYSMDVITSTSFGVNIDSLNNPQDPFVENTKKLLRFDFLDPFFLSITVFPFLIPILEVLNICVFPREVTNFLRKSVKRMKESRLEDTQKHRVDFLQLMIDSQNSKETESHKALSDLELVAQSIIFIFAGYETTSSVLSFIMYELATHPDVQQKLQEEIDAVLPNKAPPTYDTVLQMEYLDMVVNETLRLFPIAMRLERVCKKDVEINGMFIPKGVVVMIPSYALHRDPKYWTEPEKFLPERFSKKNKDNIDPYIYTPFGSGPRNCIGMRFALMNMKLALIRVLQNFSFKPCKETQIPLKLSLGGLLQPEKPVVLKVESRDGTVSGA
Sequence of Cytochrome P450 2D6 (Homo sapiens) (P10635 whole entry, looked up): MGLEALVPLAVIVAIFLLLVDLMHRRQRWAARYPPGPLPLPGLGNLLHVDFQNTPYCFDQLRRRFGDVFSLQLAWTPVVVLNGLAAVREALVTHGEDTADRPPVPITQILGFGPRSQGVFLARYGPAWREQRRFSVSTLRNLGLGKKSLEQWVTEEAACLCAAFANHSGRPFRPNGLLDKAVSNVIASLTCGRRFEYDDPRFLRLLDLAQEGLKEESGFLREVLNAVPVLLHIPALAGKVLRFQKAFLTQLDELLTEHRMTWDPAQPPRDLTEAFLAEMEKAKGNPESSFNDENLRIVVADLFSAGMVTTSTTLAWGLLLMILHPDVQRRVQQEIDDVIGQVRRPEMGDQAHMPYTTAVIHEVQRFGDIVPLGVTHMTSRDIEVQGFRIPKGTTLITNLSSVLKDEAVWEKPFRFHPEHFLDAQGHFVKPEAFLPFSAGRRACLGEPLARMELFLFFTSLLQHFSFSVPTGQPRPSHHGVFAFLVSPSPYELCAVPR
Sequence of Nuclear receptor subfamily 1 group I member 2 (Rattus norvegicus) (Q9R1A7 whole entry, looked up): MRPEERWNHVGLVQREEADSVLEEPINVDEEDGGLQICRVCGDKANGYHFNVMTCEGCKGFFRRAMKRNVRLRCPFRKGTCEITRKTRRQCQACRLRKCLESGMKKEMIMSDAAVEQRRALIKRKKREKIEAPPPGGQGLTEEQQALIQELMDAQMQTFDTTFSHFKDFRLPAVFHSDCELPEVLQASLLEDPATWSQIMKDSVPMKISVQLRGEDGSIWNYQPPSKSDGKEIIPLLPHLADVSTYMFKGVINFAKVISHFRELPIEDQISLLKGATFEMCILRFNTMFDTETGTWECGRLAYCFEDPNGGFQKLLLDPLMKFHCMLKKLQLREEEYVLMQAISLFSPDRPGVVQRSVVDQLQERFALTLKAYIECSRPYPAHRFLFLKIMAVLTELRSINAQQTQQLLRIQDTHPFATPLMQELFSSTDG
Sequence of Cytochrome P450 2C19 (Homo sapiens) (P33261 whole entry, looked up): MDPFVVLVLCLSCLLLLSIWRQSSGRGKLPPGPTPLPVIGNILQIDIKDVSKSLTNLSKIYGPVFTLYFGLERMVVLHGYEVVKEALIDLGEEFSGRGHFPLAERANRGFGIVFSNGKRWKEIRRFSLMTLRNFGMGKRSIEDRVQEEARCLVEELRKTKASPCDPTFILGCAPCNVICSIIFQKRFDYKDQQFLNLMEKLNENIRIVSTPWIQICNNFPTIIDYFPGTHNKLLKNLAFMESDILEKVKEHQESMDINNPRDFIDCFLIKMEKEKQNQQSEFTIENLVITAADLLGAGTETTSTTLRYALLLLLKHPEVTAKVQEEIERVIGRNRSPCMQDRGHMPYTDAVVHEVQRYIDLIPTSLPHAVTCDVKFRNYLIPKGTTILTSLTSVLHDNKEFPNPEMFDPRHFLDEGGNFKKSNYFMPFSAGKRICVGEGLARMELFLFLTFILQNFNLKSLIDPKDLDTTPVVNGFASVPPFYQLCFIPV
Sequence of Cytochrome P450 1A2 (Homo sapiens) (P05177 whole entry, looked up): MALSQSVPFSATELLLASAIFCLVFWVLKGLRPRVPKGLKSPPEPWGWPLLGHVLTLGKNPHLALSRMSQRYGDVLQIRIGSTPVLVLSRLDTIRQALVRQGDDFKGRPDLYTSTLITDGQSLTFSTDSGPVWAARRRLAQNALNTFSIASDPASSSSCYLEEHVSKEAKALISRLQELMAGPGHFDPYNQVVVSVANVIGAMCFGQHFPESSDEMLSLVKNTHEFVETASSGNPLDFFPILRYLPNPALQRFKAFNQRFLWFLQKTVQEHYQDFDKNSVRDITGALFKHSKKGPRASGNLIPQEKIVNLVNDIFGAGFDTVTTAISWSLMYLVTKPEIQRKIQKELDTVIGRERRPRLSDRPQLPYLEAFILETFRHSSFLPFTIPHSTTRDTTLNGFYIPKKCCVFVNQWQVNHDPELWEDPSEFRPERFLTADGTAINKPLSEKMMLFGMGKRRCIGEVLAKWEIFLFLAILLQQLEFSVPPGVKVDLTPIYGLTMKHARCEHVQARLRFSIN

O=C(CCN1CCC(c2ccccc2)C1)c1ccc2c(c1)OCCO2 (centres undefined)
active: Potency [3] 13.3 µM
inactive: Potency [1] | Potency [2] | max activation [4] -4.55% | Potency [5] | Potency [6] | Potency [7]

CCOC(=O)[C@H](C)O
inactive: Potency [1] | Potency [2] | Potency [3] | Potency [8] | Potency [9] | Potency [10] | Potency [11] | Potency [12] | Potency [7]

CC(C)(C)c1cc(CCC(=O)OCCSCCOC(=O)CCc2cc(C(C)(C)C)c(O)c(C(C)(C)C)c2)cc(C(C)(C)C)c1O
inactive: Potency [1] | Potency [2] | Potency [3] | Potency [8] | Potency [11] | Potency [12]
active: Potency [9] 8.71 µM | Potency [10] 2.19 µM | Potency [7] 4.9 µM

[Cl][Dy]([Cl])[Cl]
inactive: Potency [1] | Potency [2] | Potency [3] | Potency [8] | Potency [9] | Potency [10] | Potency [11] | Potency [12]

CO[Si](OC)(c1ccccc1)c1ccccc1
active: Potency [3] 34.4 µM | Potency [9] 10 µM | Potency [10] 20 µM
inactive: Potency [1] | Potency [2] | Potency [8] | Potency [11] | Potency [12]

O=C(O)C[C@H](O)C[C@H](O)/C=C/c1c(C2CC2)nc2ccccc2c1-c1ccc(F)cc1
inactive: activity change, negative = cytotoxicity [2] -8.1% [at 19 µM] | activation [3] 12.4% [at 19 µM] | Potency [6] | activity change, negative = inhibition [8] -0.811% [at 23.6 µM] | activity change, negative = inhibition [9] 11.6% [at 23.6 µM] | activity change, negative = inhibition [11] -11.8% [at 23.6 µM] | activity change, negative = inhibition [12] 2.63% [at 15.8 µM] | activity change, negative = inhibition [7] -3.86% [at 23.6 µM]
active: Potency [1] 5.8 µM | Potency [5] 14.1 µM

C=C1CC[C@H]2O[C@]2(C)CC[C@@H]2[C@@H]1CC2(C)C
inactive: Potency [1] | Potency [2] | Potency [3] | Potency [8] | Potency [9] | Potency [10] | Potency [11] | Potency [12] | Potency [7]

CC(CC(C)(C)C)CC(C)(C)CC(C)(C)C (centres undefined)
inactive: Potency [1] | Potency [2] | Potency [3] | Potency [8] | Potency [9] | Potency [10] | Potency [11] | Potency [12] | Potency [7]

O=C1OC(O)C(C(Cl)Cl)=C1Cl (centres undefined)
active: Potency [2] 50 µM | Potency [3] 22.4 µM
inactive: Potency [1] | Potency [8] | Potency [9] | Potency [10] | Potency [11] | Potency [12] | Potency [7]

CCCOC(=O)c1ccc(O)cc1
inactive: Potency [1] | Potency [2] | max activation [4] -0.262% | Potency [6] | Potency [12]
active: Potency [3] 48.6 µM

Clc1ccc2c(Cl)ccnc2c1
inactive: Potency [1] | Potency [2] | Potency [3] | Potency [8] | Potency [9] | Potency [10] | Potency [12] | Potency [7]
active: Potency [11] 5.64 µM

Clc1cccc(Cl)n1
inactive: Potency [1] | Potency [2] | Potency [3] | Potency [8] | Potency [9] | Potency [10] | Potency [11] | Potency [12] | Potency [7]

CN(C/C=C/c1ccccc1)Cc1cccc2ccccc12
inactive: Potency [1] | Potency [2] | Potency [3] | max activation [4] -2.12% | Potency [5] | Potency [6] | Potency [7]
active: Potency [8] 0.977 µM | Potency [9] 3.89 µM | Potency [11] 12.9 µM | Potency [12] 2.39 µM

CCC(C)(C)c1ccc(CC(C)CN2C[C@@H](C)O[C@@H](C)C2)cc1 (some centres undefined)
inactive: Potency [1] | Potency [2] | Potency [3] | max activation [4] -0.729% | Potency [5] | Potency [7]
active: Potency [10] 27.5 µM | Potency [12] 9.52 µM

C[C@H]1O[C@@H](O[C@H]2CC[C@@]3(C)[C@H](CC[C@@H]4[C@@H]3C[C@@H](O)[C@]3(C)[C@@H](C5=CC(=O)OC5)CC[C@]43O)C2)C[C@H](O)[C@@H]1O[C@H]1C[C@H](O)[C@H](O[C@H]2C[C@H](O)[C@H](O[C@@H]3O[C@H](CO)[C@@H](O)[C@H](O)[C@H]3O)[C@@H](C)O2)[C@@H](C)O1
inactive: Potency [1] | Potency [2] | Potency [3] | max activation [4] 6.34% | Potency [5] | Potency [6] | Potency [9] | Potency [10] | Potency [12] | Potency [7]

Cc1ccc(C2OC[C@@H]3OC(c4ccc(C)cc4)O[C@H]([C@H](O)CO)[C@@H]3O2)cc1 (some centres undefined)
inactive: Potency [1] | Potency [2] | Potency [3] | Potency [8] | Potency [10] | Potency [11] | Potency [12]
active: Potency [9] 6.33 µM

COc1cc(/C=C/C(=O)CC(=O)/C=C/c2ccc(O)c(OC)c2)ccc1O
active: Potency [2] 30.8 µM | Potency [3] 24.5 µM | Potency [9] 10.1 µM | Potency [11] 31.9 µM | Potency [7] 10.1 µM
inactive: Potency [1] | max activation [4] 8.99% | Potency [5] | Potency [6]

CCCCCN=C(N)N/N=C/c1c[nH]c2ccc(OC)cc12
inactive: Potency [1] | Potency [3] | max activation [4] -0.704% | Potency [5] | Potency [8] | Potency [9] | Potency [7]
active: Potency [2] 26.6 µM | Potency [10] 38.9 µM | Potency [11] 4.9 µM | Potency [12] 10.7 µM
